From PubChem BioAssay AID431 (Sanford-Burnham Center for Chemical Genomics, 2006)
The campaign covered roughly 63,000 compounds. About 1,100 (1.7%) were called active.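 The calls were made as follows: active = compounds whose percent cytotoxicity in the single-dose primary screen, scaled between solvent and toxic-drug controls, exceeds 50; inactive = the rest.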 The list comes from a sample in which actives are over-represented; it also holds similar structures and randomly drawn compounds. Results with a measured potency or affinity are listed apart.

test: viability loss of HPDE-C7K cells – cell-based, fluorescence, HTS, primary screen (AID 431); conditions: HPDE-C7K KRASV12 cells, Alamar Blue viability, 48 h; at 10 µM; active compounds read high;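 also: 0% = DMSO solvent wells and 100% = doxorubicin-treated wells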

| Structure (SMILES) | cytotoxicity |
| --- | --- |
| Cn1c(N2CCCC2)nc2c1c(=O)n(Cc1ccc(Cl)cc1)c(=O)n2C | 26.3% (inactive) |
| CCCC(C(=O)NCc1ccco1)N(C(=O)CNS(=O)(=O)c1ccc(Cl)cc1)C1CCCC1 (centres undefined) | 2.5% (inactive) |
| CCOC(=O)C1CCN(S(=O)(=O)c2ccc3c(c2)CCCN3C(C)=O)CC1 | -5.4% (inactive) |
| O=C(c1cnccn1)N1CCc2ccccc21 | -21% (inactive) |
| COc1ccc(CCNc2nnc(Sc3nnnn3-c3ccccc3)s2)cc1OC | 68.8% (active) |
| O=C(Nc1nccs1)c1ccc(COc2ccccc2Br)o1 | 51% (active) |
| Cc1nn(-c2ccccc2)c(C)c1C(=O)OC/C(O)=C(\C#N)c1nc2ccccc2[nH]1 | 13% (inactive) |
| S=C(N=Nc1ccccc1)NNc1ccccc1 | 50.5% (active) |
| Cc1ccc(C(c2nnnn2Cc2cccs2)N2CCN(C(=O)c3ccco3)CC2)cc1 (centres undefined) | 2% (inactive) |
| O=C(NCc1ccccn1)C1CCC(=O)N1C1CCCC1 (centres undefined) | 2.2% (inactive) |
| COc1cc(OC)cc(C(=O)Nc2ccc(-c3nc4ccccc4o3)cc2)c1 | 73.9% (active) |
| O=C(Nc1ccc(-n2cnnn2)cc1)C1CCC1 | -4.6% (inactive) |
| CCOc1cc2nc(-c3ccc(OC)c(OC)c3)nc(N3CCOCC3)c2cc1OC | 74.8% (active) |
| CCCc1cc(C(=O)Cc2ccc(F)cc2)c(O)cc1O | 80.9% (active) |
| CCOC(=O)c1[nH]c(C)c(/C(O)=C2\C(=O)C(=O)N(CCCn3ccnc3)C2c2ccncc2)c1C (centres undefined) | 11.3% (inactive) |
| O=C(c1cc(-c2cccs2)on1)N1CCN(c2ccc(F)cc2)CC1 | 13.6% (inactive) |
| Cc1ccc(CNC2=NCCCCC2)n1C | 0.1% (inactive) |
| Cc1ccc(C(=O)Nc2ncc(Cc3ccc(F)cc3)s2)o1 | 61.5% (active) |
| COc1ccc(C2C(C#N)=C(SC)NC3=C2C(=O)CC(C)(C)C3)cc1 (centres undefined) | -1.7% (inactive) |
| O=C(CC(c1ccco1)C1CCCCC1=O)c1ccco1 (centres undefined) | 14.2% (inactive) |
| O=C(Nc1ccc(Cl)cn1)c1cc2ccccc2o1 | -4.1% (inactive) |
| CCCC(=O)c1ccc(N2CCN(C(=O)c3ccc(Br)cc3)CC2)c(F)c1 | -6.7% (inactive) |
| O=C(NCC1CCCO1)C1CCN(C(=O)c2ccc(Cl)cc2)CC1 (centres undefined) | -4.1% (inactive) |
| O=C(CCN1c2ccccc2Sc2ccccc21)OCc1nnc(-c2ccccc2)o1 | 3.5% (inactive) |
| CCOC(=O)N1CCN(C(=O)c2ccc3c(c2)NC(=O)C(N2CCOCC2)S3)CC1 (centres undefined) | -7.4% (inactive) |

| Structure (SMILES) | cytotoxicity |
| --- | --- |
| CCOC(=O)c1sc2nc(CSc3nc4ccccc4n3CC)[nH]c(=O)c2c1C | -11.3% (inactive) |
| COCCn1c(SC(C)C(=O)Nc2ccc3c(c2)OCCO3)nc2ccccc2c1=O (centres undefined) | -20.1% (inactive) |
| C=COCCNC(=O)C1CC(=O)N(c2ccc(C)cc2)C1 (centres undefined) | 13.2% (inactive) |
| COc1cccc(Nc2nc(-c3sc(N)nc3C)cs2)c1 | 60.7% (active) |
| CCCCCOc1ccc(C(=O)NC(C(=O)O)C(C)C)cc1 (centres undefined) | 6.5% (inactive) |
| CCNc1sc(C(=O)c2cccs2)c(N)c1-c1nc2ccccc2s1 | 74.9% (active) |
| COC(=O)CSc1nnc(-c2ccccc2OC)o1 | -18.2% (inactive) |
| c1ccc2c(c1)CCN2CCN1CCc2ccccc21 | 1.1% (inactive) |
| CCN(Cc1ccccc1)S(=O)(=O)c1ccc(C(=O)Nc2nnc(-c3ccccc3OC)o2)cc1 | 37.9% (inactive) |
| N#Cc1nc(COc2ccccc2F)oc1N1CCCCCC1 | -5.8% (inactive) |
| COc1ccc(CC(=O)Nc2cccc(-c3nnc(-c4ccc(C)cc4)o3)c2)cc1OC | 18.8% (inactive) |
| CC1CCCCC1NC(=O)CN1CCN(Cc2ccccc2Cl)C1=O (centres undefined) | -7.1% (inactive) |
| OCCNCc1ccc(OC2CCCC2)cc1 | 5.4% (inactive) |
| CCN(CC)CCNC(=O)c1c(C)oc2cc(Br)c(OC)cc12 | 15.1% (inactive) |
| O=C(Nc1ccccc1)c1ccc(S(=O)(=O)NCC2CCCO2)cc1 (centres undefined) | -7.8% (inactive) |
| Cc1ccnc(N(C(=O)c2cccs2)C(=O)c2cccs2)c1 | -0.7% (inactive) |
| Cc1cccc(OCC(=O)Nc2cc(C)ccc2O)c1 | -1.5% (inactive) |
| O=C(O)c1[nH]c2ccc(Cl)cc2c1CC(=O)N1CCN(c2ccccc2)CC1 | 8% (inactive) |
| O=C(Nc1ccc2ccccc2c1)c1cccnc1 | 0.5% (inactive) |
| Cc1ccc(Cl)c(Nc2ccccc2C(=O)O)c1Cl | 67.9% (active) |
| Cc1nnc(C)n1/N=C/c1cc(Br)cc(Br)c1O | 86.5% (active) |
| COc1ccc(NC2=NC3(CCCCC3)N=C(N)N2)cc1 | 10.1% (inactive) |
| NC(=O)c1ccccc1NC(=O)CCc1ccccc1 | 3.2% (inactive) |
| CSc1ccccc1NC(=O)c1ccco1 | 4.6% (inactive) |
| COC(=O)[C@@H](NC(=O)Nc1ccccc1F)C(C)C | 1.9% (inactive) |

| Structure (SMILES) | cytotoxicity |
| --- | --- |
| Cn1c(SCC2CCCO2)nnc1-c1ccncc1 (centres undefined) | -3.1% (inactive) |
| CC1=C(C(=O)N(C)Cc2ccccc2)C2(CCC(C)CC2)OC1=O (centres undefined) | 1.3% (inactive) |
| CCOc1cc2c(C)cc(=O)oc2cc1Cl | 0.2% (inactive) |
| Cc1ccc(-c2n[nH]c(=O)c3ccccc23)cc1N | 1.4% (inactive) |
| CC(c1ccccc1)n1cc(C(=O)NCc2ccccn2)nn1 (centres undefined) | -7.5% (inactive) |
| Oc1ccccc1-c1cc(-c2ccc3c(c2)OCCO3)n[nH]1 | 16.4% (inactive) |
| O=C(Nc1cnn(Cc2ccc(F)cc2)c1)c1cc2nc(-c3ccco3)cc(C(F)(F)F)n2n1 | 48.5% (inactive) |
| CC(C)N(Cc1nc(-c2ccc(Cl)cc2)no1)C(=O)CCCN1C(=O)c2ccccc2C1=O | 3.9% (inactive) |
| COc1cc(C2C3C(=O)N(c4ccc(F)cc4)C(=O)C3ON2c2ccccc2)ccc1O (centres undefined) | -1.5% (inactive) |
| Cc1c(C(=O)OCC(C)C)[nH]c2c1C(=O)CC(c1ccco1)C2 (centres undefined) | 66.2% (active) |
| Nc1c(N2CCN(c3ccccc3)CC2)c2ccccc2oc1=O | -3.7% (inactive) |
| CCOC(=O)N1CCN(c2nc(C)c3c(n2)CC(C)CC3=O)CC1 (centres undefined) | -14.7% (inactive) |
| O=C(CN1C(=O)c2ccccc2C1=O)Nc1cccnc1 | 10.7% (inactive) |
| Cn1c(CN2CCOCC2)nnc1SCC(=O)Nc1nccs1 | 1.8% (inactive) |
| O=C(Nc1c(C(=O)O)oc2ccc(Br)cc12)c1ccccc1 | 31.7% (inactive) |
| Cc1c(C(=O)OCC2CCCO2)[nH]c2c1C(=O)CC(c1ccc(N(C)C)cc1)C2 (centres undefined) | 3.2% (inactive) |
| CC(C)c1ccc(NC(=O)c2cnn(-c3ccccc3)c2NC(=O)c2ccco2)cc1 | 0.3% (inactive) |
| COc1ccc(-c2cc(C(F)(F)F)nc(NC3CCCC3)n2)cc1OC | 8.8% (inactive) |
| Cc1ccc(NC(=O)CCn2c(=O)oc3ccccc32)c(C)c1 | -9.2% (inactive) |
| Cc1ccc(S(=O)(=O)CCC(=O)OCC(=O)Nc2cc(C)on2)cc1 | -22.1% (inactive) |
| C/C=C/Cn1c(SCc2ccc(Cl)cc2)nc2c1c(=O)[nH]c(=O)n2C | 8.2% (inactive) |
| COc1ccc(-c2noc(COc3ccccc3OC)n2)cc1OC | -10.5% (inactive) |
| O=C(CN1CCN(C(=O)c2ccccc2F)CC1)Nc1ccc(Br)cc1 | -5.9% (inactive) |
| COc1ccc(N2CCN(C(c3ccccc3)c3nnnn3Cc3ccc(F)cc3)CC2)cc1 (centres undefined) | -7.5% (inactive) |
| COCCSc1ccccc1C(=O)NCCCn1ccnc1 | -28.4% (inactive) |

| Structure (SMILES) | cytotoxicity |
| --- | --- |
| COc1cc2c(C#N)c(N3CCOCC3)nc(N)c2c(N)n1 | 46.6% (inactive) |
| O=C(/C=C/Nc1cccc(O)c1)c1ccccc1 | 15% (inactive) |
| COc1cccc(/C=N/n2c(CO)nc3ccccc32)c1OC | -4.1% (inactive) |
| CCOC(=O)CSC1=C(C#N)C(c2ccc3c(c2)OCO3)CC(=O)N1 (centres undefined) | 27.9% (inactive) |
| CCCn1c(SCC(=O)NCC2CCCO2)nc2c1c(=O)n(C)c(=O)n2C (centres undefined) | 2.7% (inactive) |
| COC(=O)c1ccc(Cl)c(NS(=O)(=O)c2ccc3c(c2)OCCO3)c1 | 63.6% (active) |
| Cc1ccc2c(c1)c1ncnc(N3CCOCC3)c1n2C | -7.1% (inactive) |
| FC(F)Oc1cccc2cccnc12 | 3.1% (inactive) |
| Cc1cccc(NC(=O)Nc2ccc(C#N)cc2)n1 | 12.8% (inactive) |
| Cc1ccc(NC(=O)CC(O)(C(F)(F)F)C(F)(F)F)c(Br)c1 | -6.8% (inactive) |
| Cc1ccc(C)c(OCC(=O)Nc2ccc3c(c2)OCO3)c1 | -3.1% (inactive) |
| COc1ccc2nc3c(cc2c1)c(NC(=O)c1cccs1)nn3CC(C)C | 52.8% (active) |
| Cc1noc(C(=O)Nc2c(C)nn(Cc3ccccc3)c2C)c1Cl | -3.9% (inactive) |
| CCc1nc2oc3cc(OC)ccc3c(=O)c2c(=O)n1Cc1ccco1 | -11.3% (inactive) |
| O=c1oc2ccccc2n1CCn1c2ccccc2c2nc3ccccc3nc21 | 14.9% (inactive) |
| CC1CCCN(c2nc3ccccc3nc2C(C#N)S(=O)(=O)c2ccccc2)C1 (centres undefined) | 47.8% (inactive) |
| COc1ccc(NC(=O)N2CCCC(c3nc(-c4ccc(C(C)C)cc4)no3)C2)cc1 (centres undefined) | 65.6% (active) |
| CCOc1ccc2[nH]c(=O)c(CN(Cc3cccs3)C(CC)c3nnnn3C(C)(C)CC)cc2c1 (centres undefined) | 30.4% (inactive) |
| COc1ccccc1-n1c(SC)nc(O)cc1=O | 6.5% (inactive) |
| CCOC(=O)C(C)Oc1ccc(C2NC(=O)NC(C)=C2C(C)=O)cc1Br (centres undefined) | 8.9% (inactive) |
| CCC(C)Nc1nc(-c2cccc(OC)c2O)nc2ccccc12 (centres undefined) | 114% (active) |
| NC1=NC2(CCCCC2)n2c(nc3ccccc32)N1 | 19% (inactive) |
| Cc1ccccc1OCC(O)Cn1c(SC(C)C)nc2c1c(=O)[nH]c(=O)n2C (centres undefined) | -16.9% (inactive) |
| CCn1c(SCC(=O)Nc2ccc3c(c2)OCCO3)nnc1-c1ccco1 | 5.8% (inactive) |
